Assay results from PubChem BioAssay (Tox21).
Records with an inconclusive call do not appear. Entries that show only a call come without a potency. Activity calls are given as the source filed them. Calls come from the whole dose curve; as a rule, active = well fitted activation curve with a large enough effect in the signal ratio in the repeat runs (not every such curve was filed as active); inconclusive = weak or mixed curves; inactive = flat fitted curve, though single readings scatter; the % refers to the signal ratio.

Experiment: qHTS assay to identify small molecule agonists of H2AX (AID 1224845)
Details: CHO-K1 phospho-H2AX Ser139 HTRF, 3 h; series mostly up to 154 µM
Description: National Center for Advancing Translational Sciences [NCATS]
NIH Chemical Genomics Center [NCGC]
U.S. Environmental Protection Agency [EPA]
National Institutes of Environmental Health Sciences [NIEHS]
National Toxicology Program [NTP]
U.S. Food and Drug Administration [FDA]
HTRF phospho-H2AX (Ser139) assay (Cisbio Bioassays, US) enables the quantitative detection of the histone variant H2AX when phosphorylated on serine 139. When double-stranded DNA breaks, either by ionizing radiation or endogenous physiological processes, H2AX becomes phosphorylated at Ser139. This phospho-Ser139 serves as a sensitive biomarker for the detection of such breaks, localizing the site of DNA repair. So, HTRF phospho-H2AX Ser139 is a pertinent assay to study genome stability, the cell cycle, DNA repair, and it serves as a biomarker for cancer, and to understand aging. Wild type CHO-K1 cells were used to identify the inducers of Phospho-H2AX Ser 139 from the Tox21 10K compound collections.
Tox21 Assay Protocol Summary:
The CHO-K1 cells suspended in culture medium containing 10% FBS were dispensed at 1000 cells/ 3 ul/well in 1536-well white wall/solid bottom plates (Greiner Bio-One North America, NC) using a Multidrop Combi (Thermo Fisher Scientific Inc., Waltham, MA). After the assay plates were incubated at 37C overnight, 23 nl of compounds at 15 concentrations (from 5-48 columns) or positive control (from 1 to 4 columns) were transferred to the assay plates using a Pintool station (Wako, San Diego, CA) into each well resulting in a final DMSO concentration of 0.76%. After 3hr incubation at 37C, 1 uL/well Supplemented Lysis buffer (diluted 100 fold blocking reagent in lysis buffer) (HTRF Phospho-H2A.X (S139) Assay kit from Cisbio US Inc., Bedford, MA) was added using a Flying Reagent Dispenser (FRD) (Aurora Discovery, CA). After 10sec spin at 1000 rpm in a plate centrifuge, the assay plates were incubated at room temperature for 30 min. Then followed by the addition of 1 uL/well detection buffer (containing a mixture of two antibodies, one labeled with cryptate, Anti pH2AX (S139)-K and another labeled with d2, Anti H2AX-d2) using FRD. After incubation at room temperature for 24 hr, the time resolved fluorescence at excitation 320 nm and emissions at 665 nm and 620 nm was measured using an Envision plate reader (PerkinElmer, Waltham, MA).

| SMILES | Potency |
| --- | --- |
| CCCCCCC(O)CCCCCCCCCCC(=O)OC (stereo not given) | inactive |
| CC(=O)OC(C)C[N+](C)(C)C (stereo not given) | inactive |
| CCCCCCCCCCCC(=O)OCC(O)CO (stereo not given) | inactive |
| COC(=O)c1sccc1S(N)(=O)=O | inactive |
| CCCCCCOC(=O)CCCCC | inactive |
| CCCCCCCC(=O)Oc1c(Br)cc(C#N)cc1Br | inactive |
| CCNc1nc(N)nc(Cl)n1 | inactive |
| CC(=O)OCC(C)C | inactive |
| CC(O)Cn1cnc2c1c(=O)n(C)c(=O)n2C (stereo not given) | inactive |
| CCCCCCCCCCCCCCCC(=O)OCC | inactive |
| CCCOC(=O)c1c(Cl)c(Cl)c(Cl)c(Cl)c1C(=O)OCCC | inactive |
| CC(C)(C)C1(CCc2ccc(Cl)cc2)CO1 (stereo not given) | inactive |
| CCCCCCCCCCCCCCCCCC(=O)OCC(CC)CCCC (stereo not given) | inactive |
| Cc1ccc(N(CCO)CCO)cc1 | inactive |
| CSSc1ccoc1C | inactive |
| Cc1cc(CCCOc2c(C)cc(-c3noc(C(F)(F)F)n3)cc2C)on1 | inactive |
| CC(C)(O)c1coc(S(=O)(=O)NC(=O)Nc2c3c(cc4c2CCC4)CCC3)c1 | inactive |
| CC(=O)OCCC1CCCCC1 | inactive |
| CC(=O)Oc1cccc(O)c1 | inactive |
| CCCCCc1ccco1 | inactive |

| SMILES | Potency |
| --- | --- |
| CCCCCCCCCCCCCC(=O)OCC(O)CO (stereo not given) | inactive |
| Cc1oc(=O)oc1COC(=O)[C@@H]1N2C(=O)[C@@H](NC(=O)[C@H](N)c3ccccc3)[C@H]2SC1(C)C | inactive |
| O=C(O)c1cccc(C[C@@H]2COc3ccc(OCc4nc5cc(F)ccc5s4)cc3[C@@H]2O)c1 | inactive |
| CC(C)(O)CCc1ccccc1 | inactive |
| CC(C)COC(=O)COc1cc(Cl)c(Cl)cc1Cl | inactive |
| Cc1cc(CCC(=O)OCCOCCOCCOC(=O)CCc2cc(C)c(O)c(C(C)(C)C)c2)cc(C(C)(C)C)c1O | inactive |
| CCC1CCC(CCC(=O)O)C1 (stereo not given) | inactive |
| C=C(C)C(=O)OCCC(F)(F)C(F)(F)C(F)(F)C(F)(F)C(F)(F)C(F)(F)F | inactive |
| Cc1ccc(S(=O)(=O)NC(=O)NC2CCCCC2)cc1 | inactive |
| CC[C@H]1OC(=O)[C@H](C)[C@@H](O[C@H]2C[C@@](C)(OC)[C@@H](O)[C@H](C)O2)[C@H](C)[C@@H](O[C@@H]2O[C@H](C)C[C@H](N(C)C)[C@H]2O)[C@](C)(O)C[C@@H](C)C(=O)[C@H](C)[C@@H](O)[C@]1(C)O | inactive |
| O=C(O)CNC(=O)c1ccccc1I | inactive |
| CCN(CC)CC(=O)Nc1c(C)cccc1C(=O)OC | inactive |
| CCCCC(CC)COS(=O)(=O)O (stereo not given) | inactive |
| CC(=O)OCC1=C(C(=O)O)N2C(=O)[C@@H](NC(=O)CSc3ccncc3)[C@H]2SC1 | inactive |
| c1ccc(CCCc2ccncc2)cc1 | inactive |
| Cc1ccccc1S(N)(=O)=O | inactive |
| CC(C)(C)S | inactive |
| CC1C(C)(C)C2=C(C(=O)CCC2)C1(C)C (stereo not given) | inactive |
| CCCC(=O)OC(=O)CCC | inactive |
| CNc1c2c(nn1C)CCCC2 | inactive |
